Screening results from PubChem.
Mot1-301 SUMO = blocks SUMOylation pathway, rescuing yeast Mot1-301 growth; S. cerevisiae Mot1-301 growth rescue, ATP luminescence, 38.5C; percent above DMSO median, 100 means doubled; growth rescue, % at 18.8 µM; hit rate 1% among 320,000; AID 2716;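 active = every valid replicate shows activation above 250% relative to neutral control wells; inactive = the rest, any valid replicate at or below 250%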
NR3A LBD binder = NR3A (human) ligand-binding domain modulation | NR3A LBD differential scanning fluorimetry, Tm shift; 0% = protein alone, 100% = glycine-bound protein | Tm shift relative to glycine control, % at 25 µM | hit rate 2.5% among 340,000;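 active = melting temperature shift of at least 10% of the positive control shift, at one fixed dose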
NTR1 agonist = agonists of human neurotensin receptor NTR1; P30989; NTR1-U2OS beta-arrestin-GFP spot imaging, agonist mode; activation, % at 20 µM; hit rate 0.17% among 330,000; AID 493036;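 active = activation at or above 40% of the spot to cytoplasm intensity ratio, with at least 20 cells analyzed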
Target sequence (P30989 whole entry, looked up): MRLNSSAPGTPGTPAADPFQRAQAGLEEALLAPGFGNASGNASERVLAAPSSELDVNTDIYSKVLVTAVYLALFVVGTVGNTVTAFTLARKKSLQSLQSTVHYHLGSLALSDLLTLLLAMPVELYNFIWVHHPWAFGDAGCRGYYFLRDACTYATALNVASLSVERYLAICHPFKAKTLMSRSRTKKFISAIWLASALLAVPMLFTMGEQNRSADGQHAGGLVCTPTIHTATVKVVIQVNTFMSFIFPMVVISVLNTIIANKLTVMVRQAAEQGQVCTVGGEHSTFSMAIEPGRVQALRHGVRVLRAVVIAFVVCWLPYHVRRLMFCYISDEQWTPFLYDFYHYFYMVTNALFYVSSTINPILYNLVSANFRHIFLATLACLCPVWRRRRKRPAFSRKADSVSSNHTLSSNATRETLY
AI-2 QS mod = modulates the Vibrio harveyi AI-2 quorum sensing system; hit rate 0.4% among 300,000; AID 2094; Vibrio harveyi JMH597 AI-2 luminescence/OD600 ratio, 9 h; active compounds read low; strain lacks LuxN and CqsS sensors; 0 = neutral-control median; activity change, % at 7.5 µM; in the data active = activity change below about -75%, passing the limit was not always enough;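 note: luminescence divided by OD600 gain over 9 h not by final OD600 alone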
AHR activator = activates the human aryl hydrocarbon receptor | P35869 | AHR-responsive luciferase reporter cells, luminescence | activation, % at 5 µM | hit rate 2.5% among 320,000; in the data active = activation above about 47%
H9c2 protect = myocardial damage modulation in H9c2 cells | H9c2 cardiomyocytes, H2O2 injury protection, ATPLite, 2 h | protection from H2O2 cell death, % at 20 µM | hit rate 0.63% among 360,000;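 active = compounds giving at least 50% protection of heart cells from peroxide-induced death in the single-dose screen, raw or plate-pattern-corrected value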
Each line names hits and unclear results; the compound was inactive in the other large screens. Only some compounds are listed: those with a hit (about 6.2% of all), similar ones and a draw of the others.

CC1=NN(c2ccccc2)C(=O)C1N=Nc1ccc(N)cc1 (centres undefined)	AHR activator 49
COc1ccc2oc(C(=O)Nc3nc(C)cs3)c(C)c2c1	NR3A LBD binder 20 (no result: AI-2 QS mod)
CCOC(=O)C(=O)NNc1ccc(F)cc1	Mot1-301 SUMO 413
OCCN1CCN(c2nc(-c3ccccc3O)nc3ccccc23)CC1	NR3A LBD binder 18.8
S=C(Nc1ccc(N2CCOCC2)cc1)Nc1ccc2nc(-c3ccco3)c(-c3ccco3)nc2c1	H9c2 protect 55.8
Nc1ccc(-c2nc3ccc(N)cc3[nH]2)cc1	none
C[C@@H]1CN([C@@H](C)CO)C(=O)c2cc(NC(=O)Nc3ccc4c(c3)OCO4)ccc2O[C@H]1CN(C)S(=O)(=O)c1ccc(F)cc1	none (no result: AI-2 QS mod)
O=C(N=C1SC2CS(=O)(=O)CC2N1c1ccccc1Cl)C1CCCO1 (centres undefined)	none
O=C(N/N=C/c1cc(Br)ccc1O)c1ccccc1Cl	AI-2 QS mod inconclusive, H9c2 protect 56
N#CC1(NC(=O)COC(=O)C2CCN(S(=O)(=O)c3ccc4c(c3)OCCO4)CC2)CCCCC1	none (no result: Mot1-301 SUMO, NTR1 agonist, AI-2 QS mod, AHR activator)
c1ccc(N2CC3COc4ccccc4C3=N2)cc1 (centres undefined)	NR3A LBD binder 16.8 (no result: Mot1-301 SUMO, NTR1 agonist, AI-2 QS mod, AHR activator)
Cc1nc2sccn2c(=O)c1S(=O)(=O)NCC1CCN(Cc2ccccc2Cl)CC1	NR3A LBD binder 12
CCOc1ccc(/C=N/n2c(COc3ccccc3)n[nH]c2=S)cc1OC	NR3A LBD binder 14.9
CCOc1ccc(S(=O)(=O)N2CCC(C(=O)NCc3ccncc3)CC2)cc1C	none
CCC(C)(C)NC(=O)C(c1cccn1C)N(C(=O)Cn1nnc2ccccc21)c1ccc(OC)cc1 (centres undefined)	NR3A LBD binder 11
Cc1nnc(-c2cccc(Br)c2)c2cn(-c3ccccc3)nc12	AHR activator 48
CC(C)N(C(=O)[C@H]1C[C@H](CC(=O)NCCc2ccccn2)C(=O)N2CCc3c([nH]c4cc(CCC(=O)N(C)C)ccc34)[C@]12C)C(C)C	none (no result: Mot1-301 SUMO, AI-2 QS mod, AHR activator)
Clc1ccc2c(N/N=C/c3cccc(Br)c3)ccnc2c1	NR3A LBD binder 15 (no result: NTR1 agonist)
C/C(=N\N=C1\NC(=O)C(CC(=O)Nc2ccccc2F)S1)C1CCCCC1 (centres undefined)	none
COc1cccc(NC(=O)Nc2ccc3nc(C)c(C)nc3c2)c1	NR3A LBD binder 28 (no result: AI-2 QS mod)
COc1ccccc1NC(=O)Cc1csc(NC(=S)Nc2ccccc2)n1	NR3A LBD binder 11
COc1ccc2oc(C(=O)Nc3ccccn3)c(C)c2c1	AHR activator 72
COc1ccc(CN2CC(COCc3ccccc3)Oc3ccccc3S2(=O)=O)cc1 (centres undefined)	none (no result: Mot1-301 SUMO, AI-2 QS mod, AHR activator)
CC(CC(=O)NC1CCCCC1)S(=O)(=O)c1ccc2c(c1)NC(=O)CO2 (centres undefined)	none (no result: AI-2 QS mod)
COc1ccc(CNC(=O)CCn2c(C)csc2=O)cc1	none (no result: AI-2 QS mod)
CC1(C(=O)NCCc2ccccc2)Cc2c(-c3ccc(C(N)=O)cc3)ccnc2O1 (centres undefined)	none (no result: Mot1-301 SUMO, NR3A LBD binder, NTR1 agonist, AI-2 QS mod, AHR activator)
CC(=O)c1cccc(-c2ccnc3c2CC(C(=O)Nc2cccc(C(F)(F)F)c2)O3)c1 (centres undefined)	none (no result: Mot1-301 SUMO, NR3A LBD binder, NTR1 agonist, AI-2 QS mod, AHR activator)
CC(=O)Nc1ccc(CN2CCc3c([nH]c4ccccc34)C2C(C)(C)C)cc1 (centres undefined)	none
Cc1ccc(S(=O)(=O)N2CCN(c3ccccc3)CC2)c(C)c1	none
CC(C)(C)c1nn(-c2ccccc2)c2[nH]c(=O)c(CNc3ccc4c(c3)OCCO4)cc12	none
CC(C)Nc1nc(NCCOc2ccccc2)c2sccc2n1	none (no result: Mot1-301 SUMO, NR3A LBD binder, NTR1 agonist, AI-2 QS mod, AHR activator)
CCCc1cc(-c2nc(-c3ccc(Br)cc3)cs2)ccn1	AHR activator 47.2
Cc1ccc(C)c(N(C(=O)c2csnn2)C(C(=O)NC2CCCC2)c2cccnc2)c1 (centres undefined)	none
COc1cccc(C(=O)Nc2cc(C(F)(F)F)ccc2Cl)c1	AHR activator 60
CSc1nc2ccccc2cc1/C=C(\C#N)c1cccc(C)c1	none
CCCc1cc(=O)oc2cc3occ(C)c3cc12	AHR activator 47
Cn1nccc1C(=O)Nc1cccc(S(=O)(=O)N2CCOCC2)c1	none
CCc1ccc2oc(C(=O)NCC(c3ccc(OC)cc3)N3CCCCC3)c(C)c2c1 (centres undefined)	none
CCOc1ccc(NC(=O)NC2CCS(=O)(=O)C2)cc1 (centres undefined)	none
O=C1C2CCCN2C(c2ccccc2F)N1c1ccc(Cl)cc1 (centres undefined)	AHR activator 51.5
CCOC(=O)c1c(C)cccc1OCC(N)=O	NR3A LBD binder 25
